KCNQ2 pot = potentiators of rat KCNQ2 potassium channel; Potassium voltage-gated channel subfamily KQT member 2 (Rattus norvegicus), O88943; B-score at 10 µM; 310,000 compounds, 0.54% hits; AID 2239, 2010; CHO-K1 KCNQ2, FluxOR thallium flux fluorescence; hits give high values;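 active = fluorescence ratio B-score at least 3 SD of library B-scores, with initial fluorescence B-score within 3 of them, cut at about 5.3 in these data; same plate scores as AID 2156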;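 note: B-score of peak minus minimum over baseline fluorescence ratio after K+ and Tl+ stimulus; positive B-score means potentiation of KCNQ2 with more thallium influx and brighter signal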
KCNQ2 inh = rat KCNQ2 potassium channel inhibitors, primary screen, cell-based, CHO-K1, FluxOR thallium flux, B-score. Potassium voltage-gated channel subfamily KQT member 2 (Rattus norvegicus), O88943. 20 min; hits give low values. B-score at 10 µM. 310,000 compounds, 1.1% hits. AID 2156, 2009;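 active = fluorescence ratio B-score at most minus 3 library SDs, with starting brightness B-score within 2 library SDs, cut at about -5.5 in these data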
Kir21 confirm = mouse Kir2.1 channel blockers, retest, confirmation, cell-based, FluxOR thallium flux, duplicate | AID 2032, 2009 | 2,300 compounds, 41% hits | Kir2.1-expressing cells, FluxOR thallium flux fluorescence; hits give low values | shares compounds with KCNQ2 pot | Tl flux remaining, % of negative control (hits give low values), % at 10 µM;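 active = Primary-screen hit whose thallium flux fell at least 3 control SD below untreated wells in both duplicates, with normal baseline fluorescence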;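 note: 0% = blank wells without stimulus and 100% = stimulated no-compound controls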
HEK293 Tl flux = alters thallium flux in parental HEK293 cells, Kir2.1 counter-screen; shares compounds with KCNQ2 pot; FluxOR thallium flux fluorescence; 0% = unstimulated blank wells; FluxOR signal as % of negative control (100 = no effect), % at 10 µM; 2,300 compounds, 19% hits;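 active = dye signal at least 3 control SD above or below untreated wells in both duplicates, raw fluorescence within 3, either direction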;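 note: percent is based on the flux ratio of peak minus minimum fluorescence over baseline F0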
CHO-K1 ctr = nonspecific thallium flux increase in parental CHO-K1, confirmation, counter-screen for KCNQ2 potentiator project, cell-based, FluxOR thallium flux, duplicate | shares compounds with KCNQ2 pot | parental CHO-K1 cells, FluxOR thallium flux fluorescence; zero = vehicle mean+3SD, 100% = vehicle-minus-blank window | activity increase over 3SD of controls, % at 10 µM | 1,200 compounds, 43% hits | AID 2282, 2010;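 active = signal rise of at least 3 SD above the untreated control mean, in both duplicate wells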;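 note: counter screen of KCNQ2 potentiator hits so any rise reflects channel-independent effects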
KCNQ1 sel pot = human KCNQ1 channel potentiation off-target, confirmation, selectivity assay for KCNQ2 potentiator project, cell-based, CHO, FluxOR thallium flux; CHO KCNQ1 stable, FluxOR thallium flux fluorescence; beyond 3SD, as % of vehicle-control signal; shares compounds with KCNQ2 pot; AID 2283, 2010; 1,200 compounds, 28% hits; activation over 3SD threshold, % at 10 µM;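 active = fluorescence ratio rise of at least 3 SD of vehicle wells above their mean, in both replicate wells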;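 note: 0% = vehicle mean plus 3 SD and 100% = vehicle minus unstimulated blank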
Target sequence (P51787 whole entry, looked up): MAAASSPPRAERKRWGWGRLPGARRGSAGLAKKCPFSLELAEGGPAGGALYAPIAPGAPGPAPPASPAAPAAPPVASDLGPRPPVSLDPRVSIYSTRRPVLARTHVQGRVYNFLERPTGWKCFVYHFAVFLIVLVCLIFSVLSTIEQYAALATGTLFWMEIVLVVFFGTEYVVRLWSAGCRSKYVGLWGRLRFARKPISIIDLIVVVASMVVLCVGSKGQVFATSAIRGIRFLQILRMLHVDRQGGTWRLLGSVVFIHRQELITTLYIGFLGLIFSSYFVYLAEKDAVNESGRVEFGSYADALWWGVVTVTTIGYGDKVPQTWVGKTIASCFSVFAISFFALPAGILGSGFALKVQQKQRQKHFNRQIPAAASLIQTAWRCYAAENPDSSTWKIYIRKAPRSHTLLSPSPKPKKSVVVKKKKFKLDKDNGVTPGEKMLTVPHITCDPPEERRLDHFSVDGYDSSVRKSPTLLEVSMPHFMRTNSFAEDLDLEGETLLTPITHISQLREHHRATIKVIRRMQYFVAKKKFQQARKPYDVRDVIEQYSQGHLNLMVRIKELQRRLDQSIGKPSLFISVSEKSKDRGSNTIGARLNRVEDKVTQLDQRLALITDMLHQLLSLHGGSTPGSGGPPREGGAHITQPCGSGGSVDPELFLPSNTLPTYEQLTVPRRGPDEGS
KCNQ2 pot confirm = rat KCNQ2 channel potentiators, confirmation, cell-based, CHO, FluxOR thallium flux, duplicate. shares compounds with KCNQ2 pot. potentiation, less the hit threshold, % at 10 µM. CHO-KCNQ2 cells, FluxOR thallium flux fluorescence. 1,200 compounds, 68% hits;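 active = fluorescence ratio rising 3 SD or more over the vehicle control mean in both replicates, plus primary screen hit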;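 note: peak minus minimum thallium fluorescence divided by baseline after K/Tl stimulus; 0% = vehicle mean plus 3 SD and 100% = vehicle minus unstimulated blank difference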
Kir21 spec = mouse Kir2.1 channel activation off-target, confirmation, selectivity assay for KCNQ2 potentiator project, cell-based, HEK293, FluxOR thallium flux. shares compounds with KCNQ2 pot. HEK293 Kir2.1, FluxOR thallium flux fluorescence. activity over 3SD threshold, % at 10 µM. 1,200 compounds, 2% hits;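 active = fluorescence ratio rise of at least 3 SD above the vehicle-control mean, seen in both replicates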;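 note: 0% = vehicle mean plus 3 SD and 100% = vehicle minus no-stimulus blank window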
KCNQ2 W236L pot = potentiators of retigabine-insensitive KCNQ2 W236L, mechanism study for KCNQ2 potentiator project, cell-based, rat KCNQ2 W236L, CHO, automated patch clamp. AID 2558, 2010. shares compounds with KCNQ2 pot. automated patch clamp current. current increase over 3SD of negative controls (%), hits give high values, % at 25 µM. 940 compounds, 10% hits;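 active = current increase at least 3 SD of the untreated controls above them in both duplicate recordings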
* marks the source's active call; other numbers are inactive results. Sampled rows, rich in hits. Any-hit rate of the full collection: about 1.6%.

`Nc1nc(CSc2ccccn2)nc(Nc2ccccc2)n1` gave KCNQ2 pot 5.53*, KCNQ2 inh inactive, Kir21 confirm inactive, HEK293 Tl flux inactive, CHO-K1 ctr -8.8, KCNQ1 sel pot -19.8, KCNQ2 pot confirm -11.4 and Kir21 spec -38.9.
CCOc1ccc2[nH]c(=O)c(C(c3nnnn3C3CCCCC3)N3CCN(CC)CC3)cc2c1 (configuration not stated) was read as KCNQ2 pot 0.77 and KCNQ2 inh inactive.
Cc1cccc(N2CCN(CC(=O)NCc3ccc(Cl)cc3)CC2)c1C was read as KCNQ2 inh inactive.
O=C(Nc1cccc(C(F)(F)F)c1)c1cccnc1 was read as KCNQ2 pot 1.83 and KCNQ2 inh inactive.
For COc1cc(CN2CCC(C(=O)N3CCCC(C)C3)CC2)cc(OC)c1O (configuration not stated) the results were KCNQ2 pot 0.53 and KCNQ2 inh inactive.
For CC(C)c1ccc(C(C)NCCS(=O)(=O)c2ccc(Br)cc2)cc1 (configuration not stated) the results were KCNQ2 inh inactive.
`O=C(COC(=O)c1ccc(F)c(S(=O)(=O)N2CCOCC2)c1)NCc1ccco1` gave KCNQ2 pot 0.41 and KCNQ2 inh inactive.
CCc1ccc(S(=O)(=O)NC(=S)NC2CCCCC2)cc1 was read as KCNQ2 pot 8.86*, KCNQ2 inh inactive, Kir21 confirm inactive, HEK293 Tl flux 302.0%*, CHO-K1 ctr -18.2, KCNQ1 sel pot -18.3, KCNQ2 pot confirm 51.5*, Kir21 spec -28.4 and KCNQ2 W236L pot inactive.
For CN1CCN(C(=O)c2cc3c(ccc4ccccc43)oc2=O)CC1 the results were KCNQ2 inh inactive.
For CCS(=O)(=O)c1ccc2oc(SCC(=O)NC(C)C3CC4CCC3C4)nc2c1 (configuration not stated) the results were KCNQ2 pot 10.1*, KCNQ2 inh inactive, Kir21 confirm inactive, HEK293 Tl flux inactive, CHO-K1 ctr -16.9, KCNQ1 sel pot -14.4, KCNQ2 pot confirm 20.7*, Kir21 spec -36.8 and KCNQ2 W236L pot inactive.
`O=C(NCCCN1CCOCC1)NC12CC3CC(CC(C3)C1)C2` gave KCNQ2 inh inactive.
Screening COc1cc(OC)c(OC)cc1CN(C)CC1CCCN(CCc2ccccc2F)C1 (configuration not stated) returned KCNQ2 pot 0.01 and KCNQ2 inh inactive.
O=C(Cc1cccc(F)c1F)NC1CCCN(Cc2ccc(Cl)cc2)C1 (configuration not stated) was read as KCNQ2 pot 6.21*, KCNQ2 inh inactive, Kir21 confirm inactive, HEK293 Tl flux 218.5%*, CHO-K1 ctr 115.5*, KCNQ1 sel pot -15.0, KCNQ2 pot confirm 16.5*, Kir21 spec -50.0 and KCNQ2 W236L pot inactive.
